Assay outcomes as filed in PubChem.
ELG1 genotoxic = induces genotoxicity in HEK293T cells with luciferase-tagged ELG1; HEK293T ELG1-luciferase reporter, luminescence, 16 h; Potency, µM (top dose mostly 46 µM), without a hit: top-dose activity change, positive = activation, most hits filed as activators; 330,000 tested, 1.3% active; AID 504466; also: % of control where 0% means no effect; nearly all actives have a fitted effect of over 60% in size
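After overnight (16 hr) compound treatment at 37 °C, ELG1-luciferase HEK293T cells were lysed with ONE-Glo; luminescence quantified 30 min later at room temperature.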
FLuc modulator = inhibits or activates purified firefly luciferase, miR-21 counter-screen; purified FLuc, Km substrates, luminescence inhibition; Potency, µM (doses to about 57.5 µM), for inactives: at the highest dose activity change, negative = inhibition, usual class: inhibitors; 360,000 tested, 6.9% active; AID 588342;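 also: plate controls were vehicle for no effect and reference inhibitor for full effect; nearly all actives have a fitted effect of over 55% in size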
Target sequence (P08659 whole entry, looked up): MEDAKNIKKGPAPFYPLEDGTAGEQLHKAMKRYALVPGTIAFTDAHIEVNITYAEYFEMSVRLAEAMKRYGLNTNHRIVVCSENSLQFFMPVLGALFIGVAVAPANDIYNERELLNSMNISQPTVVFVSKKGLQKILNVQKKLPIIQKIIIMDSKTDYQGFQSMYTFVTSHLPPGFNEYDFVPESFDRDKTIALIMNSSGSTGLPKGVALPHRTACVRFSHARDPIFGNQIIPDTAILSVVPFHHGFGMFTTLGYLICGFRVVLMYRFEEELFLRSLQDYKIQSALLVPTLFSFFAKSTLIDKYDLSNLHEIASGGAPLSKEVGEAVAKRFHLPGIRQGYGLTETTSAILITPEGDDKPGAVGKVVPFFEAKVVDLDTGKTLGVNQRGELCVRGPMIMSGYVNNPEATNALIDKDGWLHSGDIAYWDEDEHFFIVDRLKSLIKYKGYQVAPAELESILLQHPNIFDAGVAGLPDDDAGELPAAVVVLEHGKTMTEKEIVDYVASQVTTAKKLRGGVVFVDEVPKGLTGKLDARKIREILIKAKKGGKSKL
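Purified P. pyralis luciferase, 10 nM final, with Km-level 10 uM D-luciferin and 10 uM ATP in 50 mM Tris acetate pH 7.5, 10 mM Mg acetate, 0.01% Tween-20, 0.05% BSA; 6-point qHTS titration about 60 µM downward; luminescence read.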
NPC1 promoter act = activates the NPC1 promoter. Huh7 NPC1 promoter luciferase reporter, 24 h. Potency, µM (titrated, usually from 9.22 µM), for inactives: at the highest dose activation, usual class: activators. 320,000 tested, 2.4% active. AID 485313; also: % of control where 0% means no effect; nearly all actives have a fitted effect of over 60% in size
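Stably transfected Huh7 (NPC1 promoter→luciferase), 1500 cells/well in Opti-MEM + 10% FBS, 2 h settle, then compound 24 h at 37 °C. Luminescence after 10 min with Amplite reagent.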
Rab9 prom act = Rab9 promoter activation; Huh7 Rab9 promoter-luciferase reporter, luminescence, 24 h; Potency, µM (series often up to 9.22 µM), inactives show top-dose activation, negative = inhibition, most hits filed as activators; 320,000 tested, 2.8% active; AID 485297; also: % of control where 0% means no effect; nearly all actives have a fitted effect of over 60% in size
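Using Huh7 cells stably transfected with Rab9 promoter–luciferase, compounds were incubated 24 h at 37 °C, 5% CO2; luciferase luminescence was read 10 min after reagent addition.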
SMN2 splice up = enhancers of SMN2 splice variant expression; HEK293 SMN2-luciferase splicing reporter, luminescence, 30-36 h; 210,000 tested, 2.8% active; Potency, µM (doses to about 46.1 µM), without a hit: top-dose activity change, positive = activation, most hits filed as activators; also: % of control where 0% means no effect; nearly all actives have a fitted effect of over 55% in size
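HEK293 cells carry an SMN2 minigene-luciferase reporter in which exon 7 inclusion puts luciferase in frame. Cells were seeded at 2000 cells/well, attached for 10-12 hours, then exposed to compounds for 30-36 hours at 37C before ONE-Glo luminescence.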
ELG1 repair inh = blocks ELG1-dependent DNA repair in HEK293T cells. HEK293T ELG1-luciferase reporter, luminescence, 16 h; DNA damage induced by 5-fluorouridine. Potency, µM (titrated, usually from 46.1 µM), for the others: at the top dose activity change, negative = inhibition, usual class: inhibitors. 330,000 tested, 2.3% active. AID 504467; also: % is scaled to controls: 0 for no effect and ±100 for the full control effect; nearly all actives have a fitted effect of over 55% in size
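5-Fluorouridine DNA damage + compound/DMSO, 2,000 cells/well, 16 h, 37 °C/5% CO2. ONE-Glo, 30 min RT, luminescence. Readout = decrease in reporter signal.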
Starred values were filed as active, the others as inactive; ? = inconclusive; · = no result shown; [ ] = remark or other dose. In the library only some 9.4% were active in any assay of this set; here they are far more common. Calls follow the shape of the dose curve; as a rule, active = well fitted curve in the direction sought with a large enough effect; inconclusive = small, poorly fitted or top-dose-only effect, or another doubt; inactive = no such curve, though single readings can be large; an effect the other way counts as inactive or inconclusive. Potency is read from the fitted curve at half-maximal effect.

SMILES	ELG1 genotoxic	FLuc modulator	NPC1 promoter act	Rab9 prom act	SMN2 splice up	ELG1 repair inh
COc1ccc(-n2nc(C(=O)NCC(=O)NC3CCCCCC3)c3ccccc3c2=O)c(OC)c1	6.6%	?	-5.9%	-8.0%	·	1.2%
CC(=O)c1ccc(NC(=O)NNS(=O)(=O)c2ccc([N+](=O)[O-])cc2)cc1	1.1%	4.4%	0.3%	11.0%	·	-3.5%
CC1(C)O[C@H]2[C@@H](c3[nH]nc4c(=O)[nH]c(=O)[nH]c34)OC[C@H]2O1	·	·	·	·	-12.3%[9.22 µM]	·
COc1cccc(NC(=O)NC(=O)c2c(C)cc(Cl)nc2Cl)c1	-0.6%	3.2%	1.9%	-4.3%	·	6.7%
COc1ccc(-c2csc(NC(=O)c3ccc(N4C(=O)CCC4=O)cc3)n2)cc1	0.3%	0.4%	-7.9%	-9.2%	2.8%	5.0%
CCCCOc1ccc(C(=O)N=c2sccn2C)cc1OC	?	12µM*	3.55µM*	2.82µM*	·	?
COc1cc(/C=C/C(=O)Nc2cccc(S(=O)(=O)N3CCOCC3)c2)ccc1OCC#N	-5.7%	-0.9%	-7.8%	-2.4%	·	?
O=C(/C=C/c1ccccc1)NCCc1ccccc1	20.6µM*	19µM*	-4.4%	29.5%	·	?
Cc1nc(NCCc2ccccc2)sc1C(=O)O	13.4%	16.9µM*	?	29.1%	·	?
Nc1nc(-c2cccnc2)cc(-c2cc(-c3cccnc3)nc(N)n2)n1	·	·	·	·	0.5%[9.22 µM]	·
O=C(Nc1ccc(N2CCOCC2)cc1)c1ccc2nc(-c3ccco3)c(-c3ccco3)nc2c1	6.3%	-3.9%	-0.8%	1.2%	5.4%	?
COC(=O)c1ccc(NC(=O)CCn2cnnn2)cc1	·	-0.4%	·	·	·	·
CCC(=O)Nc1ccc(NC(=O)/C=C/c2ccc(Cl)cc2)cc1	-0.1%	-4.7%	4.0%	0.9%	·	?
CCCOC(=O)c1ccc(NC(=O)Cc2cccs2)cc1	?	19µM*	?	?	·	?
Cc1cc(C)c2cc(CN(CCN3CCCC3)C(=O)Nc3ccc(F)cc3)c(=O)[nH]c2c1	3.2%	-0.4%	16.7%	2.1%	22.4%	?
COc1ccc(C(=O)Nc2nc(CC(=O)NCCc3cccc(OC)c3)cs2)cc1	-4.9%	13.5µM*	13.8%	1.2%	·	-25.4%
CCc1ccc(S(=O)(=O)Nc2cccc(C3OCCCO3)c2)cc1	-10.2%	-13.3%	-10.0%	1.1%	-39.2%	11.6µM*
C#CC(=O)N(c1ccc(OC)cc1OC)C(C(=O)NC1CCCC1)c1cccs1 (stereo not drawn)	5.0%	-1.2%	-39.1%	-48.2%	·	1.1%
O=C(Nc1ccc(F)cc1F)c1csc(-c2ccncc2)n1	8.8%	?	14.5%	11.2%	8.7%	9.6%
Cc1cc(C)n(C(=O)CNC(=O)Cc2ccccc2)n1	8.7%	-2.4%	-0.3%	2.7%	7.3%	-9.2%
COc1cccc(C(C(=O)NC2CCCC2)N(C(=O)c2ccco2)c2ccc(-n3cnnn3)c(C)c2)c1OC (stereo not drawn)	1.3%	2.4%	-1.0%	-5.6%	·	-3.8%
COc1ccc(N2CCN(Cc3nc4c(c(=O)[nH]c(=O)n4C)n3Cc3ccccc3)CC2)cc1	·	-1.1%	·	·	8.3%	·
O=C(Nc1cccc([N+](=O)[O-])c1)c1[nH]ncc1Cl	?	16.9µM*	3.16µM*	3.98µM*	11.2µM*	?
Cc1ccc(OCC(=O)O/N=C(\N)c2ccncc2)c(C)c1	14.6µM*	10.7µM*	3.16µM*	3.55µM*	·	?
COC(=O)C1=NN(C(=O)c2cccc(Br)c2)C(O)(c2ccc(Cl)cc2)C1 (stereo not drawn)	3.9%	10.7µM*	-0.6%	-4.0%	·	-1.8%
SMILES	ELG1 genotoxic	FLuc modulator	NPC1 promoter act	Rab9 prom act	SMN2 splice up	ELG1 repair inh
COc1cccc(-n2c(=O)c3sc4ccccc4c3n(CC(=O)Nc3ccccc3OC)c2=O)c1	·	-2.2%	·	·	0.2%	·
COc1ccccc1CCNC(=O)c1nccnc1C(=O)O	-3.0%	-0.1%	-1.4%	8.7%	·	-3.2%
CC(=Nc1ccc(C)c(C)c1)C1=C(O)CSC1=O	18.4µM*	10.7µM*	20.6%	?	?	?
O=C(CCCc1ccccn1)c1ccccc1	·	·	·	·	2.82µM*	·
O=C(OCC(=O)N1CCc2ccccc21)c1c2c(nc3ccccc13)CCCC2	-18.7%	6.75µM*	8.0%	21.2%	·	?
O=C(N/N=C/c1ccccn1)c1ccc([N+](=O)[O-])cc1	8.8%	19µM*	-1.5%	5.1%	4.2%	?
Cc1ccc(-c2nn(CC(=O)Nc3cccc(C(F)(F)F)c3)c(=O)c3ccccc23)cc1	·	2.8%	·	·	-19.4%	·
COc1ccc(OC)c(/C=C/c2ccc3cccc(O)c3n2)c1	?	13.5µM*	10.6%	6.2%	·	?
O=C(Nc1ccc2c(c1)OCO2)c1cc(Cl)ccn1	?	4.78µM*	1.78µM*	1.26µM*	·	?
CC1=NN(c2nc(-c3ccc(Cl)cc3)cs2)C(=O)C1	-6.3%	15.1µM*	6.9%	-4.9%	-2.1%	0.0%
Cc1nc(N2CCCC2)c2c(C(=O)Nc3ccc(C)c(Cl)c3)c(C)oc2n1	·	-2.2%	·	·	·	·
CC(C)C(OC(=O)c1ccccc1)c1nccc2ccccc12 (stereo not drawn)	?	16.9µM*	?	?	·	?
Cc1ccc(S(=O)(=O)Nc2cccc(-c3ccc(N4CCCCCC4)nn3)c2)c(C)c1	?	10.7µM*	?	?	·	?
O=C1/C(=C/c2cccs2)SC(=S)N1c1ccccc1	5.2%	-1.0%	-3.0%	1.7%	-6.5%	27.4%
Cc1ccnc(NC(=O)c2ccc(Cl)c(NC(=O)c3ccccc3C)c2)c1	-6.6%	-15.7%	0.5%	6.2%	·	?
COc1cc(/C=C/c2ccc3cccc(O)c3n2)ccc1O	16.4µM*	6.75µM*	?	3.16µM*	·	?
Cc1cc(C=C2C(=O)c3ccccc3C2=O)c(C)n1-c1ccc(C(=O)O)cc1	6.8%	19µM*	1.9%	-1.9%	·	-11.5%
O=C(NC1CCOC1)c1cc(COc2cccc(C(F)(F)F)c2)on1 (stereo not drawn)	?	23.9µM*	0.1%	?	·	?
CC(=O)Nc1cccc(-c2csc(Nc3ccc(Cl)cn3)n2)c1	?	2.39µM*	2µM*	3.16µM*	11.2µM*	?
CCNC(=O)NC(=O)COC(=O)c1ccccc1SCC(=O)NC(=O)NCC	?	5.36µM*	1.58µM*	2.82µM*	8.91µM*	?
Nn1c(SCc2ccccc2F)nnc1-c1cccnc1	?	?	?	2.24µM*	·	?
